Results taken from PubChem BioAssay.
The source made the active and inactive calls.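 Rule for the calls, unless noted: active = NADPH fluorescence slope more negative than the mean of all samples by about 3 SD, 99.7% confidence; inactive = the rest.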

Experiments:
[1] = inhibitors of TNFa-induced NFkB p65 translocation, primary screen, imaging, HUVEC, MLSMR starter and 10KST1 sets (AID 438;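 active = inhibition above 20% together with a positive visual image hit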;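 note: compound added about 3h40 before a 20 min TNFalpha stimulation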;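 for inhibition: signal is the nuclear over cytoplasmic p65 intensity ratio per well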); details: HUVEC TNFa-induced p65 nuclear translocation; cell count: measured here: nuclei count (cytotoxicity indicator), at 2.08 µM; inhibition: at 2 µM, stronger effect = higher value, 0% TNFa-plus-vehicle, 100% no-TNFa wells
[2] = inhibitors of mutant huntingtin aggregation, primary screen, imaging, exon1htt(103Q)mCFP cells, high-content imaging (AID 483;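 active = visual image review flags a hit and inhibition of aggregation exceeds 20%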;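 note: compound exposure lasted 3 days before fixation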;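 for nuclei count: percent of the per-plate median nuclei count of sample wells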); details: exon1htt(103Q)mCFP cell line, aggregate imaging, at 2 µM; inhibition of aggregation: stronger effect = higher value; nuclei count: measured here: cell count, toxicity
[3] = inhibitors of E-selectin induction by TNFa, primary screen, imaging, HUVEC, immunofluorescence, MLSMR starter and 10KST1 sets (AID 487;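 active = visually confirmed hit in the image check and inhibition above 20%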;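 for inhibition: signal is fraction of cell area covered by stained E-selectin grains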;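 for nuclei count: 100% = median nuclei count of all wells on the same plate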); details: HUVEC TNFalpha-induced E-selectin immunofluorescence imaging, at 2 µM; inhibition: stronger effect = higher value; nuclei count: measured here: cell number, toxicity
[4] = biological target: Voltage-gated potassium channel subunit beta-2 (Rattus norvegicus) (UniProt P62483); test: KvBeta enzyme negative modulators, primary screen, biochemical, NADPH fluorescence (AID 622;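 active = fluorescence slope higher than the sample average by over 3 SD, cut at about -0.22 in these data, passing the limit was not always enough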;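 note: slope of raw intensity against log time taken from 70 to 1610 s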); details: recombinant KvBeta, 4-cyanobenzaldehyde reduction, at 10 µM, stronger effect = higher value
Sequence of Voltage-gated potassium channel subunit beta-2 (Rattus norvegicus) (P62483 whole entry, looked up): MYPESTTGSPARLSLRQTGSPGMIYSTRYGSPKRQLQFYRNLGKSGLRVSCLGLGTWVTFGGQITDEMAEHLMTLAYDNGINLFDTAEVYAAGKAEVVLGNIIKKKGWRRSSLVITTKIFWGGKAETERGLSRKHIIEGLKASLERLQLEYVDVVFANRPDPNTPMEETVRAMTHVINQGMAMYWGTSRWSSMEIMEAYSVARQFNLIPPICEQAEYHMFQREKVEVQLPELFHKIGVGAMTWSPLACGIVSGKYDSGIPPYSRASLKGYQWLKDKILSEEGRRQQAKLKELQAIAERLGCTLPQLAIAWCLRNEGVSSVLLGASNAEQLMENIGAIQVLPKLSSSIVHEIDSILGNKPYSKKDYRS

[5] = biological target: Voltage-gated potassium channel subunit beta-2 (Rattus norvegicus) (UniProt P62483); test: KvBeta positive modulators, primary screen, biochemical, NADPH fluorescence (AID 623); details: Recombinant KvBeta, NADPH fluorescence decrease slope, 10 min; at 10 µM; stronger effect = lower value;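 note: fluorescence intensity change per second fitted from 20 to 320 s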
[6] = biological target: Alpha-2C adrenergic receptor (Homo sapiens) (UniProt P18825); test: modulators of alpha2C/GIRK thallium flux, primary screen, cell-based, HEK293 alpha2C/GIRK1/2 (AID 624;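 active = fluorescence slope after compound addition differing from the mean of all screened samples at 99.7% confidence, in either direction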;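 note: slope of fluorescence ratio to pre-addition baseline per second over 15 to 24 s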); details: thallium flux BTC fluorescence, at 10 µM, actives lie on both sides
Sequence of Alpha-2C adrenergic receptor (Homo sapiens) (P18825 whole entry, looked up): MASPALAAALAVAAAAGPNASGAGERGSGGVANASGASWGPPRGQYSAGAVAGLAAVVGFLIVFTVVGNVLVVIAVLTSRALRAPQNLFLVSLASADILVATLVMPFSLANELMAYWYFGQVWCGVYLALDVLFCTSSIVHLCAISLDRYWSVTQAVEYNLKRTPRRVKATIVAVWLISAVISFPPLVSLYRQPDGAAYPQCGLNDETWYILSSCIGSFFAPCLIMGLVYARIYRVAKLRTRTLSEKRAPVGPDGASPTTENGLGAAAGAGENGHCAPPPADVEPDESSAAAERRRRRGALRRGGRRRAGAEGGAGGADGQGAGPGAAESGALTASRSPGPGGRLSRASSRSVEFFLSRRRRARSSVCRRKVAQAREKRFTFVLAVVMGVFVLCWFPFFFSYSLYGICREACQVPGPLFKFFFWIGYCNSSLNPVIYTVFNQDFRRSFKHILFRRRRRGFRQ

[7] = inhibitors of Sendai virus-induced IRF3 signaling, primary screen, TLR/RLR signaling modifier project, cell-based, Sendai virus stimulus, luciferase, 10K MLSCN set (AID 602276;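 active = inhibition at or above 50% at 10 µM; inactive = inhibition below 50%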;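 note: firefly luciferase from ISG56 promoter only with Renilla not read in this screen; 0% = Sendai virus plus DMSO and 100% = medium plus DMSO without virus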); details: HEK293 RL24 IRF3 luciferase reporter, at 10 µM, stronger effect = higher value
[8] = inhibitors of poly I:C-induced TLR3 signaling, primary screen, cell-based, poly I:C stimulus, luciferase, 10K MLSCN set (AID 602277;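 active = inhibition of the reporter signal at or above 50%; inactive = inhibition below 50%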); details: HEK293-TLR3 RL24 IRF3 luciferase reporter, at 10 µM, stronger effect = higher value

| SMILES | cell count [1] | inhibition [1] | inhibition of aggregation [2] | nuclei count [2] | inhibition [3] | nuclei count [3] | fluorescence slope [4] | NADPH fluorescence slope [5] | slope [6] | inhibition [7] | inhibition [8] |
| --- | --- | --- | --- | --- | --- | --- | --- | --- | --- | --- | --- |
| Cc1ccc2cc(C(c3nnnn3CC3CCCO3)N3CCCC4(CCCCC4)C3)c(=O)[nH]c2c1 (stereo not drawn) | 715 | 0.8% (inactive) | 23.8% (inactive) | 106% | -34% (inactive) | 112% | -0.618 (inactive) | -3.7e-05 (inactive) | 0.00614 (inactive) | 10.5% (inactive) | 16.9% (inactive) |
| O=C(NC1CC1)C1CCC(=O)N1C1CCCC1 (stereo not drawn) | 435 | -6.7% (inactive) | -18.4% (inactive) | 119% | -184% (inactive) | 246% | -0.47 (inactive) | 2.9e-05 (inactive) | 0.00569 (inactive) | 7.79% (inactive) | 14.9% (inactive) |
| O=C(COc1ccccc1)NCC(c1cccs1)N1CCOCC1 (stereo not drawn) | 412 | 9% (inactive) | 2% (inactive) | 101% | -82.3% (inactive) | 112% | -0.453 (inactive) | 0.000103 (inactive) | 0.00649 (inactive) | -14.3% (inactive) | -11.6% (inactive) |
| CCOC(=O)N1CCC(NC(=O)Cn2ncc3c4ccccc4n(C)c3c2=O)CC1 | 557 | -1% (inactive) | -0.9% (inactive) | 98.6% | -47.7% (inactive) | 105% | -0.28 (inactive) | -2.3e-05 (inactive) | 0.00602 (inactive) | 14.9% (inactive) | 26% (inactive) |
| Nc1cc(-c2ccc(Br)cc2)nn1S(=O)(=O)c1ccccc1 | 807 | 6.9% (inactive) | -1% (inactive) | 93.9% | -57.9% (inactive) | 109% | -0.609 (inactive) | -1.6e-05 (inactive) | 0.00722 (inactive) | 6.44% (inactive) | 32.2% (inactive) |
| CCc1ccc(N2CC(C(=O)OCC(=O)NC3CCS(=O)(=O)C3)CC2=O)cc1 (stereo not drawn) | 260 | 21% (inactive) | 12% (inactive) | 85.2% | 6.8% (inactive) | 91.9% | -0.468 (inactive) | 7e-05 (inactive) | 0.00704 (inactive) | 0.238% (inactive) | 7.99% (inactive) |
| Clc1cc2c(c(Cn3cnc4ccccc43)c1)OCOC2 | 566 | 7.5% (inactive) | 11.8% (inactive) | 77.2% | 4.1% (inactive) | 89.8% | -0.595 (inactive) | -3e-05 (inactive) | 0.00307 (inactive) | 7.15% (inactive) | -9.55% (inactive) |
| CCOC(=O)C1=C(C)Nc2nc(SCC(=O)OC)nn2C1c1cc(F)cc(F)c1 (stereo not drawn) | 432 | -15.7% (inactive) | -6.3% (inactive) | 96.1% | 1% (inactive) | 96% | -0.592 (inactive) | -3.9e-05 (inactive) | 0.00688 (inactive) | 2.11% (inactive) | 8.56% (inactive) |
| COc1ccc(N2CCN(CCNC(=O)CCS(=O)(=O)c3cccc4nsnc34)CC2)cc1 | 747 | -6.4% (inactive) | -23% (inactive) | 101% | 15% (inactive) | 109% | -0.598 (inactive) | -3.9e-05 (inactive) | 0.00466 (inactive) | 16.8% (inactive) | 15.8% (inactive) |
| Cc1c(C#N)c2ccccc2n1CC(=O)N1CCc2ccccc2C1 | 583 | 6% (inactive) | 8.7% (inactive) | 95.3% | 11.5% (inactive) | 114% | -0.581 (inactive) | -4.4e-05 (inactive) | 0.00747 (inactive) | -9.66% (inactive) | 21.9% (inactive) |
| CCOC(=O)C1CCN(C(=O)CCCCn2c(=O)[nH]c3ccccc3c2=O)CC1 | 517 | -8.6% (inactive) | -27.5% (inactive) | 100% | -54.8% (inactive) | 126% | -0.563 (inactive) | 3.1e-05 (inactive) | 0.00611 (inactive) | 0.817% (inactive) | -29.5% (inactive) |
| O=C(Cn1ncc2c1-c1ccccc1OC2)N1CCc2ccccc21 | 678 | 4.4% (inactive) | 10.6% (inactive) | 84.5% | 4.3% (inactive) | 108% | -0.587 (inactive) | 6e-06 (inactive) | 0.00757 (inactive) | 5.8% (inactive) | 1.51% (inactive) |
| Cc1ccc(C)c(N2CCN(C(=O)c3cc4ccccn4n3)CC2)c1 | 584 | -2.9% (inactive) | -16.9% (inactive) | 103% | -31.8% (inactive) | 118% | -0.615 (inactive) | -2.1e-05 (inactive) | 0.00707 (inactive) | -3.21% (inactive) | 21.6% (inactive) |
| N#CC1=C(SCC(=O)NC2CCCCC2)NC(=O)CC1c1ccco1 (stereo not drawn) | 709 | -7.8% (inactive) | -1.4% (inactive) | 62% | -10.6% (inactive) | 102% | -0.525 (inactive) | -5.1e-05 (inactive) | 0.00537 (inactive) | 10.9% (inactive) | 14% (inactive) |
| O=C(Nc1ccc2c(c1)OCO2)C(c1ccc(Cl)cc1)N1CCN(C(=O)c2ccco2)CC1 (stereo not drawn) | 359 | -2.1% (inactive) | -23.2% (inactive) | 102% | -43.9% (inactive) | 110% | -0.47 (inactive) | -3.7e-05 (inactive) | 0.00661 (inactive) | 20.6% (inactive) | 28.1% (inactive) |
| C=CCN1C(=O)C2(/C(=C(\O)c3ccc4c(c3)OCCO4)C(=O)C(=O)N2CCCOC)c2ccccc21 (stereo not drawn) | 390 | 8.6% (inactive) | 0.7% (inactive) | 104% | -37.2% (inactive) | 128% | -0.465 (inactive) | -1.1e-05 (inactive) | 0.00507 (inactive) | 20.5% (inactive) | 21.2% (inactive) |
| O=P(O)(CCc1ccccc1)CN1CCCCC1 | 446 | -6.3% (inactive) | -8.7% (inactive) | 100% | -137% (inactive) | 108% | -0.419 (inactive) | 5e-05 (inactive) | 0.00723 (inactive) | -8.42% (inactive) | -0.191% (inactive) |
| CCOC(=O)N1CCN(c2c(N3CCN(c4ccccc4OC)CC3)c(=O)c2=O)CC1 | 651 | -2.3% (inactive) | 18.3% (inactive) | 109% | -66.1% (inactive) | 129% | -0.532 (inactive) | -2.1e-05 (inactive) | 0.0077 (inactive) | 3.99% (inactive) | 15% (inactive) |
| COC(=O)c1ccc(NC(=O)CN2CCCC2)cc1 | 612 | -11.4% (inactive) | 13.1% (inactive) | 107% | 51.6% (inactive) | 141% | -0.514 (inactive) | -6.2e-05 (inactive) | 0.00467 (inactive) | 9.14% (inactive) | 7.68% (inactive) |
| CCc1nnc(NC(=O)COC(=O)CN2C(=O)c3ccccc3C2=O)s1 | 375 | 4.7% (inactive) | 7.1% (inactive) | 91.2% | 4.5% (inactive) | 84.7% | -0.53 (inactive) | -4.4e-05 (inactive) | 0.00636 (inactive) | -1.09% (inactive) | 12.5% (inactive) |
| O=C(c1ccccc1Oc1nnnn1-c1ccccc1)N1CCOCC1 | 315 | -0.9% (inactive) | -13.9% (inactive) | 107% | -73.9% (inactive) | 113% | -0.269 (inactive) | 2e-05 (inactive) | 0.00699 (inactive) | 9.07% (inactive) | 21.2% (inactive) |
| O=C(NCC(=O)N(c1ccc2c(c1)OCCO2)C(C(=O)NC1CCCC1)c1ccco1)c1ccco1 (stereo not drawn) | 245 | 17.9% (inactive) | -23.9% (inactive) | 83.9% | 20.3% (inactive) | 95.6% | -0.409 (inactive) | 3.7e-05 (inactive) | 0.00578 (inactive) | -2.48% (inactive) | -2.78% (inactive) |
| Cc1ccc(CCSCC(=O)O)cn1 | 174 | 4.9% (inactive) | 1.9% (inactive) | 90% | 10.4% (inactive) | 83.6% | -0.428 (inactive) | -1.1e-05 (inactive) | 0.00565 (inactive) | 4.3% (inactive) | 0.219% (inactive) |
| COc1cc(Cl)c(C)cc1NC(=O)COC(=O)c1cnc(C)cn1 | 345 | 3.8% (inactive) | 16.5% (inactive) | 95.2% | -118% (inactive) | 110% | -0.51 (inactive) | 3.8e-05 (inactive) | 0.00519 (inactive) | -3.59% (inactive) | 12.5% (inactive) |
| Cc1ccc(-c2noc(CN3C(C)CCCC3C)n2)cc1 (stereo not drawn) | 483 | 2.1% (inactive) | -5.2% (inactive) | 75.4% | -26.4% (inactive) | 101% | -0.531 (inactive) | -1.6e-05 (inactive) | 0.00754 (inactive) | 2.73% (inactive) | 0.396% (inactive) |
| Cc1cccc(CCNC(=O)CCc2nc(-c3ccccc3F)no2)c1 | 357 | 2.8% (inactive) | -1.1% (inactive) | 101% | -2.7% (inactive) | 114% | -0.415 (inactive) | -2.4e-05 (inactive) | 0.00305 (inactive) | -0.595% (inactive) | 2.35% (inactive) |
| CCOC(=O)CNC(=O)CSc1nc(N(C)C)nc(N2CCOCC2)n1 | 580 | 5.1% (inactive) | -7.9% (inactive) | 110% | -71.8% (inactive) | 111% | -0.517 (inactive) | -4e-05 (inactive) | 0.00497 (inactive) | 18.7% (inactive) | 26.3% (inactive) |
| CCCNS(=O)(=O)c1ccc(C(=O)NCC2CCCO2)cc1 (stereo not drawn) | 482 | 2.6% (inactive) | -16.7% (inactive) | 114% | -95.5% (inactive) | 114% | -0.529 (inactive) | -4.9e-05 (inactive) | 0.00794 (inactive) | 10.8% (inactive) | 20.7% (inactive) |
